This note sets out measurements from the supplement of paper PMC7726561.

The target in the first experiment is HLA-C*04:01. As to the kind of experiment: thermal melting temperature (Tm) of peptide-HLA complex; higher = more thermostable pHLA complex. As to conditions: C1R-A*02:01. The procedure, abridged:
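Values come from C1R-A*02:01 or C1R-B*07:02 lysates (5 × 10^7 cell equivalents per replicate, triplicate), heated for 10 min between 37 and 73 °C and immunoprecipitated overnight at 4 °C with W6/32–protein A sepharose. The acid-eluted peptides were quantified by DIA-MS with iRT normalisation and outlier correction, and each peak area was reported as median fold-change versus 37 °C. The reported Tm is the transition midpoint from a least-squares logistic sigmoid fit. An R^2 above 0.85 was required for each fit.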
As for KYDPNVYSI, the thermal melting temperature amounted to 50.6 °C.

TFDDIVHSF showed a thermal melting temperature of 54.2 °C.

TFDVAPSRL gave a thermal melting temperature of 52.3 °C.

In turn, IWEPLAVKL displayed a thermal melting temperature of 47.3 °C.

In turn, YYEEQHPEL registered a thermal melting temperature of 48.6 °C.

In the case of LFDKSINEF, the thermal melting temperature worked out at 56.3 °C.

In the case of TFDPVTKVL, the thermal melting temperature stood at 51.4 °C.

IWDVSVNSV returned a thermal melting temperature of 50.8 °C.

With LYDVPANSM, the thermal melting temperature came to 51.1 °C.

IYDSVKVYF gave a thermal melting temperature of 56.8 °C.

Take HWDPQEVTL: the thermal melting temperature was 58.9 °C.

In the case of FFDEESYSL, the thermal melting temperature was found to be 45 °C.

FYDPDVGNF gave a thermal melting temperature of 50.9 °C.

Turning to AFDEAIAEL, the thermal melting temperature amounted to 58.4 °C.

For the sequence IYDKFIAQL, the thermal melting temperature was 52.5 °C.

As to KFDDGAVFL, the thermal melting temperature worked out at 60.9 °C.

On to SYMEVPTYL, for which the thermal melting temperature was 54.8 °C.

With LYDPVISKL, the thermal melting temperature amounted to 56.9 °C.

The experiment is the same for the next values; noted with them: C1R-B*07:02.
KYDPNVYSI had a thermal melting temperature of 55.2 °C.

The sequence TFDDIVHSF showed a thermal melting temperature of 55.3 °C.

With TFDVAPSRL, the thermal melting temperature turned out to be 52.4 °C.

Sequence IWEPLAVKL came in with a thermal melting temperature of 47.2 °C.

As for YYEEQHPEL, the thermal melting temperature was 47 °C.

LFDKSINEF: the thermal melting temperature was 57.2 °C.

TFDPVTKVL gave a thermal melting temperature of 51.5 °C.

As to IWDVSVNSV, the thermal melting temperature amounted to 58.7 °C.

With LYDVPANSM, the thermal melting temperature worked out at 57.6 °C.

As for IYDSVKVYF, the thermal melting temperature turned out to be 57 °C.

HWDPQEVTL came in with a thermal melting temperature of 57.7 °C.

For FFDEESYSL, the thermal melting temperature turned out to be 43.7 °C.

For FYDPDVGNF, the thermal melting temperature came out at 51.2 °C.

Sequence AFDEAIAEL yielded a thermal melting temperature of 62.7 °C.

As for IYDKFIAQL, the thermal melting temperature amounted to 54.5 °C.

The sequence KFDDGAVFL gave a thermal melting temperature of 60.4 °C.

In turn, SYMEVPTYL yielded a thermal melting temperature of 61 °C.

On to LYDPVISKL, for which the thermal melting temperature is 57.3 °C.
